Tau fluor cs: counter-screen for tau fibril formation inhibitors. tau K18 P301L Alexa594 fluorescence, heparin fibrillization. Potency, µM (top dose mostly 57.7 µM), for inactives: at the top dose activity change, negative = decrease. actives 0.93% (n = 280,000); note: potency is the fitted concentration of half-maximal effect; nearly all actives have a fitted effect of over 55% in size
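Human K18 P301L tau (15 uM unlabeled plus 0.24 uM Alexa 594-labeled, final) in 100 mM sodium acetate pH 7 was mixed with compound and 20 uM heparin and incubated 6 hr at 37 C.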
Tau fibril FP: tau fibrillization inhibition (FP) | K18 P301L tau heparin fibrillization, Alexa594 FP, 6 h | Potency, µM (doses to about 57.7 µM), for the others: top-dose activity, negative = inhibition, actives largely listed as inhibitors | P10636 | actives 0.39% (n = 280,000); note: potency is the fitted concentration of half-maximal effect; nearly all actives have a fitted effect of over 55% in size
Target sequence (P10636 561-689 P618L limits assumed): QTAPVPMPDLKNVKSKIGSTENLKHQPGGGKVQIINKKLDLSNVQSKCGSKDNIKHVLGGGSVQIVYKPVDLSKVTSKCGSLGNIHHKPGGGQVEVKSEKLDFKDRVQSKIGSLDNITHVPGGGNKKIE
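Compound effects on tau fibrillization are measured by Alexa 594 fluorescence polarization (ex 555, em 632 nm). K18 P301L tau is used at 15 uM with 0.24 uM labeled tracer, and 20 uM heparin induces aggregation over 6 hr at 37 C.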
FBPA coupling cs: counter-screen for Giardia aldolase inhibitors: coupling enzyme system; activity change, negative = inhibition, % at 58.2 µM, hits read low; actives 0.67% (n = 290,000); coupling enzyme system counterscreen, AmpLite Red fluorescence; in the data active = activity change below about -30%
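Counterscreen of the coupled detection system alone, without aldolase: glyceraldehyde-3-phosphate coupling enzymes plus AmpLite Red readout. Compounds at 57.5 uM final, 10 min RT preincubation, 20 min RT reaction, fluorescence 525/598 nm.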
Tau ThT inhib: inhibitors of human tau fibril formation, thioflavin T binding. P10636. recombinant tau K18 P301L (four-repeat tau fragment), heparin-induced fibrillization, ThT fluorescence. Potency, µM (series often up to 57.4 µM), for the others: top-dose activity, negative = inhibition, usual class: inhibitors. actives 2.1% (n = 270,000); note: potency is the fitted concentration of half-maximal effect; nearly all actives have a fitted effect of over 55% in size
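Aggregation was driven by heparin (20 uM final) acting on recombinant tau […] bearing P301L in 100 mM sodium acetate pH 7; fibrils were detected with Thioflavin T.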
Sfp inh: Sfp phosphopantetheinyl transferase inhibition. Potency, µM, for inactives: largest response in the series, negative = inhibition, hits mostly inhibitors. Q9F4F7. Biochemical Sfp PPTase activity, qHTS. actives 3.5% (n = 310,000). AID 1490;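 note: the enzyme is Sfp with the accession as filed and its product quenches rhodamine fluorescence; potency is the fitted concentration of half-maximal effect; 0% = enzyme reaction without inhibitor and -100% = no enzyme wells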
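Compounds were incubated with enzyme (final 15 nM) for 15 min at room temperature before substrate addition started the reaction. Fluorescence at 525 nm excitation, 598 nm emission was recorded immediately and after 30 minutes.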
The depositor's hits bear a star; ? = inconclusive; . = not tested or not shown; [ ] = another dose, or the depositor's remark. Hits are enriched below; roughly 5.2% of the tested compounds scored in any of these assays. Unless noted, calls come from the whole dose curve; as a rule, active = well fitted curve in the direction sought with a large enough effect; inconclusive = small, poorly fitted or top-dose-only effect, or another doubt; inactive = no such curve, though single readings can be large; an effect the other way counts as inactive or inconclusive. Unless noted, % is set by controls: 0 for no effect and ±100 for the full control effect.

SMILES | Tau fluor cs | Tau fibril FP | FBPA coupling cs | Tau ThT inhib | Sfp inh
CCN(Cc1ccccc1)S(=O)(=O)c1ccc(C(=O)N(CCCN(C)C)c2nc3cc4c(cc3s2)OCO4)cc1 | . | . | . | . | 56µM*
Cn1c(=O)n(CC(=O)O)c(=O)c2c1nc1n2CCCN1c1ccc(Cl)cc1 | -7% | 4% | . | -3% | .
CCC(C)NCCCOc1ccc(C)cc1OC (stereo not drawn) | -1% | -7% | 3 | 3% | -6%
COC/C=C/C1=CC2=CC(=O)C(C)(OC(=O)c3cnc4ccccc4n3)C(=O)C2=CN1CCN1CCOCC1 (stereo not drawn) | ? | ? | -14 | 16µM* | 3%
O=c1cccccc1NCc1ccccc1 | -8% | 2% | -39* | -14% | 22µM*
NC(C(=O)O)c1cc(O)c(Cl)c(O)c1 (stereo not drawn) | 4% | -2% | . | 9% | 23%
CC(=O)C1=C(C)NC(SCc2ccc(C#N)cc2)=C(C#N)C1c1ccco1 (stereo not drawn) | -15% | -10% | -2 | -1% | ?
COc1ccc(C=O)c(OC)c1 | 10% | -5% | 4 | -3% | 9%
CN(C)c1ccc(-c2cc(N(C)Cc3ccco3)ncn2)cc1 | . | . | 1 | . | -16%
O=C1c2cccc3cccc(c23)C(=O)N1CC1CCN(CC(O)COc2ccc3ccccc3c2)CC1 (stereo not drawn) | 16µM*[quencher] | -5% | . | 13µM* | 8%
CCOC(=O)C1=C(C)N(C)C(=O)NC1c1cc2c(cc1[N+](=O)[O-])OCO2 (stereo not drawn) | -19% | -12% | -9 | ? | 50µM*
CS(=O)(=O)Nc1cccc(-c2ccc3ncnc(NC4CCNCC4)c3c2)c1 | . | . | 1 | . | 18%
O=S(=O)(Nc1nc2ccccc2nc1-[n+]1cccc(N=C([O-])c2ccc(Cl)cc2)c1)c1ccccc1 | ? | -6% | 0 | 16µM* | 4%
C/C(=N/NC(N)=S)c1ccccc1[N+](=O)[O-] | -8% | -9% | 0 | -9% | 22µM*
OC[C@H]1NC[C@H](O)[C@@H](O)[C@@H]1O | . | . | -1 | . | 13%
Cc1ccc2c(c1)C1C=CCC1C(C(=O)O)N2 (stereo not drawn) | ? | ? | -3 | 14µM* | ?
Cc1ccc(N2C(=O)C3C4C=CC(CNC(=S)N5CCN(c6ccccc6)CC5)(O4)C3C2=O)cc1 (stereo not drawn) | 15% | 13% | -1 | -5% | 13µM*
COCCn1nnnc1C(c1cc2cc(OC)c(OC)cc2[nH]c1=O)N1CCN(c2ccc(O)cc2)CC1 (stereo not drawn) | 12% | 10% | 5 | 11% | ?
O=C(O)/C=C\C(=O)Nc1ccc(N2CCN(c3cccc(Cl)c3)CC2)cc1 | -18% | -1% | -10 | ? | -22%
CCc1nn(-c2ccccc2)c2nc(-c3cccc(OC)c3)c3cc(OC)c(OC)cc3c12 | -14% | 5% | . | -7% | .
CNc1nc(-c2ccc3c(c2)CCN3C(=O)c2ccccc2F)c(C)s1 | -20% | ? | -3 | ? | 22µM*
Cc1ccc(N(CC(=O)N2CCN(c3cccc(C)c3C)CC2)S(=O)(=O)c2c(C)nn(C)c2C)cc1 | -19% | 4% | . | ? | .
CCOC(=O)C1=C(Cc2ccc(F)cc2)C(=O)c2ccccc2C1=O | ? | 16µM* | -57* | 10µM* | 8.9µM*
CCc1cc(=O)oc2cc3occ(-c4ccc(OC)c(F)c4)c3cc12 | -17% | -18% | 4 | -8% | 20µM*
Cc1ccc(Cl)cc1NC(=O)Cn1c(=O)n(CCCS(=O)(=O)C2CCCCC2)c(=O)c2ccccc21 | ? | -3% | . | 1% | .
SMILES | Tau fluor cs | Tau fibril FP | FBPA coupling cs | Tau ThT inhib | Sfp inh
CC(=O)Nc1cccc(-c2csc(Nc3ccc(Cl)cn3)n2)c1 | 13µM*[quencher] | -5% | -3 | ? | 13%
C/C=C/C=C/C(=O)[C@@H]1[C@@H]([C@]2(C)OC(=O)C(C)=C2O)[C@H]2/C(=C(O)/C=C/C=C/C)C(=O)[C@]1(C)C(=O)C2(C)O (stereo partly drawn) | -4% | ? | -3 | 14µM* | 50µM*
C=CC1=C(C)C2=NC1=CC1=NC(=CC3=NC(=CC4=NC(=C2)C(C)=C4CCC(=O)O)C(CCC(=O)O)=C3C)C(C=C)=C1C.[Zn] | 14µM*[quencher] | 20µM* | -14 | 6.3µM* | 4.5µM*
O=C(CNC(=O)c1ccccc1O)N/N=C/c1ccccn1 | 8% | -6% | -11 | 8% | -12%
CCN(CC)CCN(Cc1cc2cc3c(cc2[nH]c1=O)OCCO3)C(=S)NCC1CCCO1 (stereo not drawn) | 2% | -4% | -23 | 9% | 5µM*
Cc1ccc([C@@H]2[C@@H]3C(=O)N(c4ccccc4)C(=O)[C@@H]3[C@]3(C)C(=O)N(Cc4ccccc4)CC(=O)N23)o1 | . | . | -1 | . | 8%
Cc1ccc(C(=O)N/N=C\c2ccccn2)cn1 | -8% | -8% | -1 | -14% | 7.1µM*

Compound activity deposited in PubChem BioAssay by National Center for Advancing Translational Sciences (NCATS).
